TWEAK Fn14 block: blocks TWEAK-Fn14 interaction in a reporter cell assay; AID 1159606; inhibition, % at 10 µM; TWEAK-stimulated Fn14 reporter cells, luciferase luminescence, 8 h; 360,000 compounds, 2% hits; in the data active means inhibition above about 50%
TROY NFkB inh: blocks TROY-dependent signaling in reporter cells; Q293 LMP1-TROYcd NF-kB luciferase reporter, 4 h; inhibition, % at 10 µM; 360,000 compounds, 0.98% hits; AID 1347056;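 active means compounds whose plate-normalised and pattern-corrected inhibition of the luciferase reporter signal at the single screening dose is 50% or more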
Shn3 inh set2: inhibitors of Schnurri-3 3'UTR reporter in osteoblasts. Clone20 osteoblast Shn3 3'UTR firefly luciferase, 24 h. inhibition, % at 12.5 µM. 360,000 compounds, 0.52% hits. AID 588674;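 active means mean inhibition of at least 75% with every replicate also reaching 75%; inconclusive means mean inhibition at least 75% but some replicate below; inactive means mean inhibition below 75%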;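 further: 0% = median of neutral control wells and 100% = pilot-screen positive control compound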
EBV LMP1 NFkB: inhibitors of Epstein-Barr LMP1-induced NF-kappaB reporter; LMP1-induced NF-kappaB luciferase reporter cells, luminescence; inhibition, % at 12.5 µM; 350,000 compounds, 0.69% hits; AID 504558; in the data active means inhibition above about 41%; inconclusive means no clear call, values can overlap the other calls;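 further: 0% = neutral control wells and 100% = reference inhibitor control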
MITF TRPM1 inh: reduces MITF-dependent TRPM1 promoter luciferase signal; SK-MEL-5 TRPM1 promoter luciferase, 24 h; inhibition, % at 12.5 µM; 330,000 compounds, 0.83% hits; AID 488899;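 active means mean inhibition across replicates of 60% or more, whatever share of single replicates reaches that level; inconclusive means some that reach 60%, reason not given; inactive means mean inhibition across replicates below 60%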
HIF-2a inh: blocks HIF-2a reporter activity. 786-0 RCC cells HIF-2a reporter, luciferase luminescence, overnight. inhibition, % at 18.8 µM. 360,000 compounds, 0.72% hits. AID 624352;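 active means inhibition of the luminescence signal of 40% or more relative to plate controls, in a single-dose primary screen at 18.75 µM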
Mdm2-MdmX confirm: Mdm2/MdmX (human) interaction inhibition, confirmed; shares compounds with HIF-2a inh; SaOS-2 split-luciferase Mdm2/MdmX complementation, luminescence; inhibition, % at 8 µM; 740 compounds, 99% hits;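 active means mean inhibition of the luminescence signal across two replicates at or above 26 percent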
HIF-2a inh conf: confirmation of HIF-2a inhibitors | 786-0 RCC cells, HIF-2a luciferase reporter luminescence, overnight | inhibition, % at 18.8 µM | AID 651580 | shares compounds with HIF-2a inh | 1,800 compounds, 56% hits;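 active means mean inhibition across four replicates of at least 40 percent at the single tested concentration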
HIF-1a cs: inhibits HIF-1a reporter, a counter-screen for HIF-2a inhibitors. 1,800 compounds, 72% hits. shares compounds with HIF-2a inh. MiaPaCa-2 HIF-1a luciferase reporter, desferoxamine, overnight. inhibition, % at 18.8 µM;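 active means mean inhibition of the reporter signal across four replicates at the single tested dose of 50% or more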
Active calls of the source: *. Sampled rows, rich in hits. Any-hit rate of the full collection: about 3.4%.

Screening CC1CCc2nc(NC(=O)C3CC3)sc2C1 (stereo not drawn) returned TWEAK Fn14 block -27, TROY NFkB inh -60, Shn3 inh set2 -54, EBV LMP1 NFkB 4, MITF TRPM1 inh -35 and HIF-2a inh -194.
CSc1nnc(-c2sc3cc(C(F)(F)F)cnc3c2-c2ccccc2)n1C was read as TWEAK Fn14 block 0, TROY NFkB inh 21, Shn3 inh set2 8, EBV LMP1 NFkB 8, MITF TRPM1 inh 32, HIF-2a inh 41*, HIF-2a inh conf 12 and HIF-1a cs 55*.
For CCc1nc(SCC(=O)N2c3ccccc3CC2C)c2c(C)c(C)sc2n1 (stereo not drawn) the results were TWEAK Fn14 block 14, TROY NFkB inh 15, Shn3 inh set2 25, EBV LMP1 NFkB 16, MITF TRPM1 inh 8, HIF-2a inh 15 and Mdm2-MdmX confirm 101*.
Screening O=C(CCCl)Nc1nc2c(s1)CCc1ccccc1-2 returned TWEAK Fn14 block 3, TROY NFkB inh -21, Shn3 inh set2 58, EBV LMP1 NFkB -16, MITF TRPM1 inh 29 and HIF-2a inh -34.
For CCCCN1CC(COCc2ccccc2)Oc2cccc(Oc3ccccc3)c2S1(=O)=O (stereo not drawn) the results were TWEAK Fn14 block -4, TROY NFkB inh -8, Shn3 inh set2 25, EBV LMP1 NFkB -9, MITF TRPM1 inh 0 and HIF-2a inh 13.
CCc1ccc2c(c1)/C(=C/C(=O)c1cccs1)C(=O)N2 was read as TWEAK Fn14 block -2, TROY NFkB inh 15, Shn3 inh set2 80, EBV LMP1 NFkB 15, MITF TRPM1 inh 70*, HIF-2a inh 75*, HIF-2a inh conf 61* and HIF-1a cs 103*.
For Cn1nnnc1Sc1ncnc2scc(-c3ccc(Br)cc3)c12 the results were TWEAK Fn14 block 88*, TROY NFkB inh 60*, Shn3 inh set2 96*, EBV LMP1 NFkB 15, MITF TRPM1 inh 94*, HIF-2a inh 93*, Mdm2-MdmX confirm 103*, HIF-2a inh conf 100* and HIF-1a cs 106*.
`CN(C)CCNC(=O)c1cccc(-c2cc(NC=O)c3ncc(-c4cccc(C(F)(F)F)c4)n3c2)c1` gave TWEAK Fn14 block -192, TROY NFkB inh -3, Shn3 inh set2 27, HIF-2a inh 95*, HIF-2a inh conf 9 and HIF-1a cs 106*.
Screening C#CCN(C[C@@H]1[C@@H](OC(=O)NCc2ccco2)[C@@H](OC(=O)NCc2ccco2)CN(C(=O)OC(C)C)N1C(=O)OC(C)C)S(=O)(=O)c1ccc(C)cc1 returned TWEAK Fn14 block 13, TROY NFkB inh 16, Shn3 inh set2 -9, EBV LMP1 NFkB -19, HIF-2a inh 44*, HIF-2a inh conf 37 and HIF-1a cs 89*.
Screening COc1cc(/C=C2/CCC/C(=C\c3cc(O)c(OC)c(Cl)c3)C2=O)cc(Cl)c1O returned TWEAK Fn14 block 30, TROY NFkB inh 58*, Shn3 inh set2 45, EBV LMP1 NFkB -12, MITF TRPM1 inh 5, HIF-2a inh 91* and Mdm2-MdmX confirm 103*.
Screening O=C(Nc1ccc(OC(F)(F)F)cc1)N1CCN(c2ccnc3cc(Cl)ccc23)CC1 returned TWEAK Fn14 block 32, TROY NFkB inh 43, Shn3 inh set2 75, EBV LMP1 NFkB 33, MITF TRPM1 inh 15, HIF-2a inh 43*, HIF-2a inh conf 11 and HIF-1a cs 45.
Screening O=S1(=O)CC(N2CCSCC2)CN1Cc1cn(Cc2ccc(F)cc2)nn1 (stereo not drawn) returned TWEAK Fn14 block 22, TROY NFkB inh -11 and HIF-2a inh 4.
For C[C@@H](N)C(=O)N[C@H]1CCC2C3CC=C4C[C@@H](O)CC[C@]4(C)C3CC[C@@]21C (stereo partly drawn) the results were TWEAK Fn14 block 19, TROY NFkB inh -7, Shn3 inh set2 -5, EBV LMP1 NFkB -1, MITF TRPM1 inh -13 and HIF-2a inh 7.
`COc1cccc(CNc2ncnc3cc(Cl)ccc23)c1` gave TWEAK Fn14 block 20, TROY NFkB inh 15, Shn3 inh set2 85, EBV LMP1 NFkB 9, MITF TRPM1 inh 26 and HIF-2a inh 14.
Screening O=C(COC(=O)c1ccccc1C(=O)c1ccc(Cl)c([N+](=O)[O-])c1)NC1CC1 returned TWEAK Fn14 block 95*, TROY NFkB inh 65*, Shn3 inh set2 70, EBV LMP1 NFkB 50*, MITF TRPM1 inh 81*, HIF-2a inh 84*, Mdm2-MdmX confirm 103*, HIF-2a inh conf 30 and HIF-1a cs 101*.
For CCn1c(SCC(=O)N2CCC(C)CC2)nc2c(c1=O)SCC2 the results were TWEAK Fn14 block 15, TROY NFkB inh 15, Shn3 inh set2 -11, EBV LMP1 NFkB 12, MITF TRPM1 inh 1 and HIF-2a inh 13.
Screening CSCCC(NC(=O)C1CCCCC1)c1nc2ccccc2[nH]1 (stereo not drawn) returned TWEAK Fn14 block -3, TROY NFkB inh 9, Shn3 inh set2 -9 and HIF-2a inh 13.
O=C(Nc1ccc(NC(=O)c2ccco2)cc1)c1ccc2c(c1)OCCO2 was read as TWEAK Fn14 block 27, TROY NFkB inh 17, Shn3 inh set2 8, EBV LMP1 NFkB -8, MITF TRPM1 inh 19, HIF-2a inh 46*, HIF-2a inh conf 69* and HIF-1a cs 11.
COc1cc2c(cc1OC)C(c1ccccc1)N(C(=O)CCl)CC2 (stereo not drawn) was read as TWEAK Fn14 block 5, TROY NFkB inh -7, Shn3 inh set2 17, EBV LMP1 NFkB -1, MITF TRPM1 inh 93*, HIF-2a inh 93*, HIF-2a inh conf 99* and HIF-1a cs 106*.
For C=CC(=O)Nc1ccc(Nc2nc(NC3CCC(N(C)C)CC3)nc3c2ncn3C(C)C)cc1 (stereo not drawn) the results were TWEAK Fn14 block 95*, TROY NFkB inh 71*, Shn3 inh set2 94*, EBV LMP1 NFkB 79*, MITF TRPM1 inh 86*, HIF-2a inh 76* and Mdm2-MdmX confirm 103*.
For CC(=O)c1ccc(-c2ccc(C(=O)N(C)c3c(N)n(Cc4ccccc4)c(=O)[nH]c3=O)o2)cc1 the results were TWEAK Fn14 block -4, TROY NFkB inh 6, Shn3 inh set2 -6, EBV LMP1 NFkB 4, MITF TRPM1 inh -8 and HIF-2a inh 3.
`CN1CCN(c2ccc(NC(=O)c3ccc([N+](=O)[O-])o3)cc2Cl)CC1` gave TWEAK Fn14 block 25, TROY NFkB inh 37, Shn3 inh set2 90*, EBV LMP1 NFkB -49, MITF TRPM1 inh 79*, HIF-2a inh 57*, HIF-2a inh conf 56* and HIF-1a cs 59*.
